Our source for the growth values is PubChem BioAssay (NCI).

Where “and” joins values, the source holds several entries; their conditions need not be identical. Equal entries are not always repeated. The panel holds about 83,000 compounds, 20% with a hit somewhere; the sample as a whole holds those more often.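 For each line, cells grew in 96-well plates with the test compound present at a single concentration for 48 hours.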 Calls of active or inactive are those of the source. The calls were made as follows: active = growth percent below 10; inactive = the rest.

The assay relates to MDA-MB-468 breast. In words: NCI-60 one-dose screen, 48 h (100 = growth as untreated, 0 = no growth, -100 = all killed). Conditions: 10 µM unless noted.
`CCOC(=O)c1c(NC(=O)c2ccc(C(C)(C)C)cc2)sc2cc(O)ccc12`: the growth is 87.9% (inactive).

In the case of `C[C@]12CC[C@@H]3c4ccc(O)cc4CC[C@H]3[C@@H]1C[C@H](O)[C@@H]2O`, the growth was 87.1% (inactive).

`O=C1C[C@@H](c2ccccc2)Oc2c(Cc3ccccc3O)c(O)c(Cc3cc(Cc4cc(Cc5ccccc5O)ccc4O)ccc3O)c(O)c21`: the growth was 101% (inactive).

For `N#Cc1c(-c2ccccc2)nc(SCC(O)CN2CCOCC2)nc1N1CCOCC1` (stereo not drawn), the growth is 76.7% (inactive).

On to `O=C(c1ccccc1)c1ccccc1Cl`, for which the growth was 110% (inactive).

On to `O=c1cc(-c2ccc(Cl)cc2)[nH]c2ccccc12`, for which the growth is 85.6% (inactive).

Consider `Cl[C@@H]1CCO[C@H](c2cc3ccccc3c3ccccc23)C1`, for which the growth is 93.4% (inactive).

As for `Nc1c(C(=O)Nc2cccc3c2OCCO3)sc2nc3c(cc12)C(=O)CCC3`, the growth is 18.7% (inactive).

As to `Cc1cc(C)c(S(=O)O)c(C)c1`, the growth was 106% (inactive).

For `COc1ccc2c(c1)oc1c(C)c3c(c(C)c12)C(=O)N(Nc1ccccc1)C3=O`, the growth was 115% (inactive).

For the compound `COc1ccc(-c2nc3ccc(-c4nc5ccc(N6CCN(C)CC6)cc5[nH]4)cc3[nH]2)cc1OC`, the growth was -30.1% (active).

With `O=C(Nc1cccnc1Nc1ccccc1)c1cn(Cc2cccc(Oc3ccccc3)c2)nn1`, the growth is 69.9% (inactive).

For the compound `Clc1ccc2oc3c(NCCCN4CCOCC4)c4ccccc4nc3c2c1`, the growth was 5.24% (active).

Take `N/C(=N\O)c1ncc(-c2ccc(C(F)(F)F)cc2)c(NC2CCCCCC2)n1`: the growth is -20.4% [100 µM] (active).

`COc1cc(C2=NN(C(C)=O)C(c3ccc(N4CCOCC4)cc3)C2)cc(OC)c1OC` (stereo not drawn): the growth was 96.7% (inactive).

Consider `COc1ccc(-c2nc3sc(-c4ccc(OC)cc4)c(-c4ccc(OC)cc4)n3c2/C=C/c2ccc(C(C)C)cc2)cc1`, for which the growth is 98.9% (inactive).

Take `CSc1nc(C)c([N+](=O)[O-])c(N)n1`: the growth was 106% (inactive).

As to `O=CN(SSN(C=O)C1CCCCC1)C1CCCCC1`, the growth is 108% (inactive).

Take `O=C1c2ccccc2C(=Cc2ccccc2)c2ccccc21`: the growth was -7.09% (active).

For the compound `CC1=CC(=O)C=CC1=Nc1ccc(N(C)C)cc1`, the growth is 48.8% (inactive) and -87.8% (active).

Regarding `Nc1nc(-c2ccc(Cl)cc2)nc2c1sc(=S)n2-c1ccccc1`, the growth is 27.3% (inactive).

Turning to `CCOC(=O)C(C(=O)OCC)C(c1ccccc1)N1CCN(c2ccccc2)CC1` (stereo not drawn), the growth was 108% (inactive) and 103% (inactive).

Turning to `NS(=O)(=O)N(c1cc(C(F)(F)F)cc(C(F)(F)F)c1)C1CCN(Cc2ccc(F)cc2)CC1`, the growth is 52.9% (inactive).

As to `COC1=C(OC)C(=O)C(SC/C=C(\C)CCCC(C)CCCC(C)CCCC(C)C)=CC1=O` (stereo not drawn), the growth is 42.6% (inactive).

In the case of `COCC(=O)NC/C=C/c1ccc2ncnc(Nc3ccc(Oc4ccc(C)nc4)c(C)c3)c2c1`, the growth is 28.4% (inactive).

`Cn1c(SCC(=O)c2ccc(F)cc2)nc2ccccc2c1=O`: the growth is 79.4% (inactive).

As for `O=C(Nc1ccc(Br)cc1)Nc1nc2ccc([N+](=O)[O-])cc2s1`, the growth is -29% (active).

On to `CC(=O)Nc1c(Cl)cc2c(c1Cl)Cc1ccccc1-2`, for which the growth was 70.6% (inactive).
